Screens from PubChem BioAssay.
NTR1 ag – agonists of human neurotensin receptor NTR1; 330,000 tested, 0.17% active; activation, % at 20 µM; NTR1-U2OS beta-arrestin-GFP spot imaging, agonist mode; P30989;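 active = activation at or above 40% of the spot to cytoplasm intensity ratio, with at least 20 cells analyzed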;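 also: 0% = DMSO without peptide and 100% = 100 nM NTR1 peptide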
Target sequence (P30989 whole entry, looked up): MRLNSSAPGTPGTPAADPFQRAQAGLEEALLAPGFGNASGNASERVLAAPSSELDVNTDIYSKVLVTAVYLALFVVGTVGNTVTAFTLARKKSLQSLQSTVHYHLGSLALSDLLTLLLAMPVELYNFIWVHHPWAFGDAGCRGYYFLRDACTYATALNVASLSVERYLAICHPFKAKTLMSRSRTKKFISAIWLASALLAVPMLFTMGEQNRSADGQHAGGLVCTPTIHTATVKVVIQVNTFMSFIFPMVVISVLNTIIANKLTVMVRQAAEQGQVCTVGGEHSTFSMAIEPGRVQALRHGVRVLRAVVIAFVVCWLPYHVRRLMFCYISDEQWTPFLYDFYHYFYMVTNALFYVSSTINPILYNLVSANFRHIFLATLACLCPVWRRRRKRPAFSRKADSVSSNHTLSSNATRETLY
SUMO Mot1 rescue – blocks SUMOylation pathway, rescuing yeast Mot1-301 growth; S. cerevisiae Mot1-301 growth rescue, ATP luminescence, 38.5C; percent above DMSO median, 100 means doubled; growth rescue, % at 18.8 µM; 320,000 tested, 1% active;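 active = every valid replicate shows activation above 250% relative to neutral control wells; inactive = the rest, any valid replicate at or below 250%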;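 also: OY570 slx delta 5 strain wells were the positive control but not used for scaling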
Cardio protect – myocardial damage modulation in H9c2 cells. AID 588492. 360,000 tested, 0.63% active. H9c2 cardiomyocytes, H2O2 injury protection, ATPLite, 2 h. protection from H2O2 cell death, % at 20 µM;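 active = compounds giving at least 50% protection of heart cells from peroxide-induced death in the single-dose screen, raw or plate-pattern-corrected value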;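 also: 0% = DMSO wells with peroxide and 100% = DMSO wells without peroxide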
AI-2 QS mod – Vibrio harveyi AI-2 quorum sensing modulation; 300,000 tested, 0.4% active; Vibrio harveyi JMH597 AI-2 luminescence/OD600 ratio, 9 h; hits give low values; strain lacks LuxN and CqsS sensors; 0 = neutral-control median; AID 2094; activity change, % at 7.5 µM; in the data active = activity change below about -75%, passing the limit was not always enough;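 also: luminescence divided by OD600 gain over 9 h not by final OD600 alone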
AHR act – activators of human aryl hydrocarbon receptor; 320,000 tested, 2.5% active; activation, % at 5 µM; P35869; AHR-responsive luciferase reporter cells, luminescence; AID 2796; in the data active = activation above about 47%;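 also: 0% = vehicle wells and 100% = reference agonist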
NR3A LBD binder – modulators (binders) of human NR3A ligand-binding domain. NR3A LBD differential scanning fluorimetry, Tm shift; 0% = protein alone, 100% = glycine-bound protein. Tm shift relative to glycine control, % at 25 µM. 340,000 tested, 2.5% active. AID 1259313;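 active = melting temperature shift of at least 10% of the positive control shift, at one fixed dose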
An asterisk follows results filed as active; . = no result shown. Sampled rows, rich in hits. Any-hit rate of the full collection: about 6.2%.

SMILES | NTR1 ag | SUMO Mot1 rescue | Cardio protect | AI-2 QS mod | AHR act | NR3A LBD binder
CCOc1ccc(OCC(=O)NCCS(=O)(=O)N2CCN(c3ccccc3)CC2)cc1 | . | . | -6 | . | . | .
Cc1cccn2c(=O)c3cc(C(=O)NC4CCCC4)sc3nc12 | 3 | 34 | 9 | 45 | 20 | 5
CCC(C)c1ccc(NC(=O)NCc2cccnc2)cc1 (stereo unspecified) | -2 | -10 | -3 | -51 | 41 | -2
CC1(C)NC(=O)N(CCCCOc2ccccc2[N+](=O)[O-])C1=O | -1 | 6 | . | 13 | 6 | .
Cc1ccc(C(=O)NC(C)c2ccc(-n3ccnc3)cc2)c(C)c1 (stereo unspecified) | 0 | -16 | 1 | 17 | 31 | 1
Cc1ccc(S(=O)(=O)Nc2cc(C(C(=O)OC(C)C)C(=O)C(F)(F)F)c(O)c3ccccc23)c(C)c1 (stereo unspecified) | 8 | 0 | -1 | 16 | 48* | 4
COc1ccc(CN2CCC[C@]3(N[C@H](c4ccc(OC)cc4)[C@@H]4C(=O)N(C)C(=O)[C@@H]43)C2=O)cc1 | . | . | 6 | . | . | .
Cc1ccc(S(=O)(=O)Nc2cc(Cl)c(O)c3ncccc23)cc1 | 2 | -16 | 27 | -227* | 22 | -4
COc1ccccc1OCCSc1nc2ccccc2c(=O)[nH]1 | 4 | -9 | 66* | 26 | 4 | .
CN(C(=O)c1cccc(NC(=O)Cc2ccc(NC(=O)C3CCCN(C(=O)C4CC4)C3)cc2)c1)C1CCCCC1 (stereo unspecified) | . | . | 0 | . | . | -3
COc1cc(NC(=O)c2ccco2)c(OC)cc1NC(=O)c1cc(OC)c(OC)c(OC)c1 | 2 | 38 | 74* | 32 | 8 | 1
CC1(O)C(c2ccccc2)=Nc2ccccc21 (stereo unspecified) | . | . | 1 | . | . | .
CCCn1nc(NC(=O)CC(C)C)c2cc3ccccc3nc21 | 0 | -3 | 7 | 3 | 78* | 0
CCOc1ccc(NS(=O)(=O)c2ccc(C(=O)N(C)CC(=O)Nc3cccc(OC)c3)cc2)cc1 | . | . | -17 | . | . | -5
Fc1cccc(Nc2nc3ccccc3n3cnnc23)c1 | 3 | 80 | 27 | 2 | 23 | 1
CN(C(=O)CSc1nc2c(c(=O)[nH]1)CCCC2)C1CCCCC1 | 2 | 0 | 63* | 0 | 1 | 0
COc1cccc(C(=O)COC(=O)C(C)N2C(=O)c3ccccc3C2=O)c1 (stereo unspecified) | -1 | 3 | 11 | -4 | -1 | 14*
O=C(CSc1ccccc1)Nc1ccc(S(=O)(=O)Nc2ncccn2)cc1 | -1 | 3 | -3 | -67 | 0 | -1
Cc1ccc(CNC(=O)C(C)C2Sc3ccccc3NC2=O)cc1 (stereo unspecified) | 1 | -5 | 4 | 6 | 1 | -3
Cc1ccc(NC(=O)CSc2nn(-c3ccc(Cl)cc3)c(=S)s2)cc1S(=O)(=O)N(C)C | 5 | 1 | -7 | 8 | 3 | 4
O=S(=O)(c1ccccc1)N1CN(c2ccc(F)cc2F)c2nc3ccccc3nc21 | 2 | -1 | -7 | . | 10 | 1
Cc1ccc(NC(=S)NNC(=O)c2ccccc2OC(F)F)cc1 | 2 | 8 | 1 | 22 | 102* | -1
Cc1ccc(C(=O)NC(=S)Nc2cccc(NC(=O)c3ccccc3)c2)cc1[N+](=O)[O-] | -2 | -4 | 10 | 33 | 34 | 19*
CC(C)n1nc(C(=O)Nc2nc3ccccc3[nH]2)c2ccccc2c1=O | 0 | -10 | 60* | 11 | 7 | 1
CC(=O)Nc1ccc(NC(=O)CSc2ccc3nnc(-c4cccnc4)n3n2)cc1 | 0 | 16 | 3 | 14 | 1 | -19
SMILES | NTR1 ag | SUMO Mot1 rescue | Cardio protect | AI-2 QS mod | AHR act | NR3A LBD binder
O=C1Nc2ccccc2S/C1=C\C(=O)N1CCCC1 | 0 | 4 | . | 13 | 64* | .
COc1ccc(NC(=O)c2ccc(S(=O)(=O)NCc3cccnc3)cc2)cc1 | 1 | 27 | -9 | 8 | -2 | -21
CCOC(=O)c1[nH]cnc1C(=O)N1CCC(C)CC1 | 0 | -2 | 2 | . | 1 | 0
CNC(=O)Cc1csc2ccc(C)cc12 | 2 | -18 | 5 | . | 2 | 14*
C=CCC1CCCCC1=C(C#N)c1ccccc1 (stereo unspecified) | . | . | -10 | . | . | .
Cn1c(=NC(=O)c2ccco2)sc2ccccc21 | 2 | -8 | -21 | 20 | 71* | 2
Nc1nc(O)c(Sc2ccccc2[N+](=O)[O-])c(=O)[nH]1 | 1 | 220 | -2 | 5 | 1 | 17*
CCc1nc2c(OCCC3CCCCC3)cccn2c1N(C)C(=O)c1ccc(OC)cc1 | . | . | 1 | . | . | .
COc1ccc(N2CCN(C3CCCN(S(=O)(=O)c4ccc(C)cc4C)C3)CC2)cc1 (stereo unspecified) | 3 | 7 | -6 | -2 | 1 | 1
O=C1CCCCN1CC(=O)N1CCCC(N2CCN(c3ccccc3F)CC2)C1 (stereo unspecified) | -1 | -13 | 2 | 22 | 1 | -1
CCOc1cc(C(=O)Nc2cccnc2)cc(OCC)c1OCC | 0 | 6 | 6 | 9 | 73* | 2
O=C(CCc1ccccc1)c1c(O)cc(O)cc1O | -1 | -3 | -3 | -81* | 4 | 13*
O=C(Nc1cc(SCCO)cc([N+](=O)[O-])c1)c1ccc(Br)o1 | 2 | 2 | 0 | 24 | 52* | -1
O=C(CN1C(=O)NC2(CCCC2)C1=O)NCc1ccco1 | 2 | 5 | 1 | . | -3 | -2
COc1ccc2oc(C(=O)NCc3ccccc3CN3CCCC3)c(C)c2c1 | -1 | 20 | 4 | . | 10 | -2
CCN(CC)C(=O)Cn1cc(S(=O)(=O)CC(=O)Nc2ccc(F)cc2)c2ccccc21 | 0 | -3 | -2 | 12 | 1 | -1
NNc1nc2ccc(F)cc2s1 | 3 | 62 | -5 | 18 | 77* | 1
CC(NC(=O)c1ccco1)C(=O)N1CCN(c2cccc(C(F)(F)F)c2)CC1 (stereo unspecified) | 12 | 7 | -4 | . | -2 | 0
O=Cc1ccc(-n2nncc2-c2ccc([N+](=O)[O-])cc2)cc1 | 1 | 2 | -1 | 19 | 0 | 1
COc1cc(NC(=O)CN2C(=O)C(=O)N(CC(C)C)C2=O)cc(OC)c1 | 0 | . | -2 | . | . | 29*
